Assay outcomes from PubChem.
Algae TAG accum: inducers of triacylglycerol accumulation in Chlamydomonas reinhardtii algae. calls only at 10 µM (by protocol). 44,000 tested, 0.84% active. Chlamydomonas reinhardtii TAG, Nile Red fluorescence, 72 h. AID 1159537; call rule not given here;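 further: hits raise Nile Red signal meaning more stored TAG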
* = called active by the depositor; i = inactive; + = active, no number. The full list was thinned out, with hits kept by preference.

SMILES	Algae TAG accum
CCN1CCN(CC2CC3C=CC2C3)CC1 (stereo unspecified)	i
Cc1ccc(C(C)(C)C)c(OCCCCN2CCN(C)CC2)c1	i
COc1ccc(OC)c(CN2CCC(N3CCCCC3)CC2)c1	i
Cc1cccc(NC(=O)C(=O)NCCc2ccccc2)c1	i
Cc1ccc(C)c(N2CCN(CC3CC4C=CC3C4)CC2)c1 (stereo unspecified)	+
Cc1cc(F)c(F)cc1C(=O)Nc1c(F)cccc1F	i
Cc1cccc(C(=O)NN)c1	i
Cc1ccc(C(=O)NC2CCC(NC(=O)c3ccc(C)cc3)CC2)cc1 (stereo unspecified)	i
O=C(O)C1CCN(c2nc(-c3ccc(F)cc3)cs2)CC1	i
CCOc1ccc(C(=O)Nc2ccc(NC(=O)c3cccc(C)c3)cc2)cc1	i
CC(=O)Nc1ccc(C(=O)NCc2ccncc2)cc1	i
Clc1cccc(N2CCN(Cc3cccs3)CC2)c1	i
CCOc1ccc(-c2nnc(NC(=O)CSCc3ccccc3)s2)cc1	i
O=C1c2ccccc2C(=O)c2[nH]c(-c3c(F)c(F)c(F)c(F)c3F)nc21	i
Cc1ccccc1NC(=O)C(C)NC(=O)C12CC3CC(CC(C3)C1)C2 (stereo unspecified)	i
Cc1ccc(S(=O)(=O)c2ccc(-c3ccc([N+](=O)[O-])cc3)cc2)cc1	+
Oc1ccc(Br)cc1CN1CCN(C2CC3CCC2C3)CC1 (stereo unspecified)	i
CCOc1ccc(C(=O)Nc2cccc([N+](=O)[O-])c2)cc1Cl	i
Nc1ccc2oc(-c3ccc(F)cc3Cl)nc2c1	i
O=[N+]([O-])c1ccc(C(O)CN2CCN(Cc3ccccc3)CC2)cc1 (stereo unspecified)	+
CC1CCCC(N2CCN(Cc3ccccc3)CC2)C1 (stereo unspecified)	+
Clc1ccc(CN2CCOCC2)cc1Cl	i
COc1cc([N+](=O)[O-])ccc1NC(=O)c1c(F)c(F)c(F)c(F)c1F	+
c1coc(CN2CCN(C3CCCCCC3)CC2)c1	+
COc1ccccc1OCCNC(=O)c1ccccc1I	i
SMILES	Algae TAG accum
Cc1ccc(OCC(=O)NC(C)C)c(C)c1	i
Cc1cccc(C(=O)Nc2ccccc2C(N)=O)c1	i
CC(=O)N(C1=C(N(C)C)C(=O)c2ccccc2C1=O)c1cccc(Cl)c1	i
OCCN1CCN(C2CCN(CC3CC4C=CC3C4)CC2)CC1 (stereo unspecified)	i
COc1ccc2c(c1C)CCC(C1(O)C(=O)Nc3ccccc31)C2=O (stereo unspecified)	i
Cc1cc(-c2ccc(NC(=O)c3ccco3)c(C)c2)ccc1NC(=O)c1ccco1	i
C=CCOc1ccc(C(O)CC)cc1OC (stereo unspecified)	i
Cc1ccccc1C(=O)Nc1c(C)cc(Br)cc1C	i
O=C(Nc1ccc([N+](=O)[O-])cc1)c1c(F)c(F)c(F)c(F)c1F	+
CC1(C)CC(NC(=O)CC(c2ccccc2)c2ccccc2)CC(C)(C)N1	i
COCC(=O)Nc1ccc(Br)cc1F	i
Cc1cc(Cl)c(OCCOCCN2CCN(C)CC2)c(Br)c1	+
COc1ccc(CN2CCCCCC2)cc1OC	i
Clc1ccc(N2CCN(Cc3ccsc3)CC2)cc1	+
c1ccc(NNC2=Nc3ccccc3CC2)cc1	i
COc1cc(OC)c(NC(=O)c2ccc([N+](=O)[O-])c(C)c2)cc1Cl	i
CCOc1ccc(NC(=O)CCc2ccccc2)c([N+](=O)[O-])c1	i
CC(=O)NS(=O)(=O)c1ccc(N2CCCC2=O)cc1	i
Cc1cc(OCC(O)CN2CCN(CCO)CC2)ccc1C(C)C (stereo unspecified)	+
CN(C)c1ccc(/C=C/CN2CCN(Cc3ccccc3)CC2)cc1	i
COc1cc(OC)c(OC)cc1CN1CCC(N2CCN(c3ccccc3OC)CC2)CC1	i
O=C(CN(c1ccc([N+](=O)[O-])cc1)S(=O)(=O)c1ccccc1)NC1CCCCCC1	i
CCC(=O)Nc1cccc(NC(=O)c2ccc(C)c(Cl)c2)c1	i
COc1ccc(S(=O)(=O)Nc2ccc(C(C)C)cc2)cc1OC	i
O=[N+]([O-])c1ccc(CN2CCN(C3CCCC3)CC2)cc1	+
SMILES	Algae TAG accum
Cc1ccc(C(=O)Nc2sc3c(c2C(N)=O)CCC(C)C3)o1 (stereo unspecified)	i
COc1cccc(N2CCN(Cc3ccsc3)CC2)c1	+
COCCN1C(=O)C(=O)C(=C(O)c2ccccc2)C1c1ccccc1[N+](=O)[O-] (stereo unspecified)	i
c1ccc(OCCCN2CCCCC2)cc1	i
O=[N+]([O-])c1ccccc1S(=O)(=O)NCCc1cccc(Cl)c1	i
CN(CCO)C12CC3CC(CC(C3)C1)C2	i
O=C(NCCOCc1ccc(Cl)cc1)c1cccnc1	i
COc1ccc(Br)cc1C(=O)Nc1sc2c(c1C(N)=O)CCCC2	i
O=[N+]([O-])c1ccc(CN2CCOCC2)cc1	i
Cn1cccc1CN1CCN(Cc2ccco2)CC1	i
c1ccc(CN2CCC(N3CCN(C4CCCC4)CC3)CC2)cc1	i
COc1ccc(CN2CCN(Cc3cccc(OC)c3OC)CC2)cc1	i
COc1ccc(N2CCN(C(=O)C3COc4ccccc4O3)CC2)cc1 (stereo unspecified)	i
Cc1cc(OCCCN2CCN(C)CC2)ccc1C(C)C	i
COc1cc(C(=O)Nc2ccc(S(=O)(=O)NC(C)=O)cc2)cc(OC)c1OC	i
Oc1ccc(-c2csc(-c3ccncc3)n2)cc1O	i
COc1ccc(C2C(=C(O)c3ccccc3)C(=O)C(=O)N2CCCN2CCOCC2)cc1 (stereo unspecified)	i
CCN(CC)c1ccc(NC(=O)c2cnccn2)cc1	i
O=C(Nc1ccccc1C(=O)NCc1ccccc1)c1ccc([N+](=O)[O-])cc1	+
O=C(Nc1ccccc1F)[C@@H]1C2C=CC(C2)[C@@H]1C(=O)O (stereo partly specified)	i
Ic1ccc(OCCCN2CCOCC2)cc1	i
C=CCn1c(SCC(=O)O)nnc1-c1ccc(Cl)cc1	i
Cc1cc(NCc2ccccc2)nc(-c2ccccc2O)n1	i
O=C(Nc1ccc(Cc2ccncc2)cc1)c1cc(Br)ccc1Cl	+
Cc1c(NS(=O)(=O)c2cccs2)c(=O)n(-c2ccccc2)n1C	i
SMILES	Algae TAG accum
O=C(N1CCc2ccccc2C1)C12CC3CC(CC(C3)C1)C2	i
COc1ccc(N2CCN(Cc3cccs3)CC2)cc1	i
COc1ccc(-c2ncnn2-c2sc3c(c2C#N)CCCC3)cc1OC	i
O=C(Nc1ccc(Cc2ccncc2)cc1)c1ccc([N+](=O)[O-])cc1Cl	+
O=C(Cn1cnc([N+](=O)[O-])n1)N1CCCc2ccccc21	i
COc1ccc(C(=O)N2CCCC2)cc1I	i
CCc1cccc(OCC(=O)Nc2cc(OC)c(OC)cc2C(=O)O)c1	+
